Source: PubChem BioAssay (National Center for Advancing Translational Sciences (NCATS))
VDR inhibitor = inhibitors of human vitamin D receptor | P11473 | AID 504847 | VDR-SRC2-3 peptide fluorescence polarization, 2 h | Potency, µM, for inactives: max response, negative = inhibition, most hits filed as inhibitors | 400,000 tested, 0.93% active; note: % is set by controls: 0 for no effect and ±100 for the full control effect
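Two reagent solutions held at 4 deg C in the dark were dispensed, compounds pinned at 23 nl, and the mixture incubated 2 h at room temperature. Read-out: fluorescence polarization of VDR–SRC2-3 peptide binding.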
Vif-A3F inh = blocks the Vif interaction with APOBEC3F; HeLa A3F-eYFP + Vif (tagged APOBEC3F with the HIV-1 protein that degrades it), YFP fluorescence increase; AID 602313; 390,000 tested, 0.2% active; Potency, µM (titrated, usually from 46.1 µM), for the others: top-dose activity, negative = active; note: % of control where 0% means no effect; nearly all actives have a fitted effect of over 65% in size
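Fluorescence increase (Ex 488/Em 500-530) after overnight compound treatment at 37 deg C flags inhibition of Vif-driven A3F-eYFP loss in stable HeLa A3F-eYFP/Vif cells seeded overnight beforehand.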
Vif-APOBEC3G blk = Vif-A3G binding inhibition. AID 602310. 410,000 tested, 0.076% active. Potency, µM (series often up to 46.1 µM), for inactives: at the top dose activity, negative = active, actives largely listed as inhibitors. HeLa A3G-eYFP + Vif (tagged APOBEC3G with the HIV-1 protein that degrades it), YFP fluorescence, overnight; note: % is set by controls: 0 for no effect and ±100 for the full control effect; nearly all actives have a fitted effect of over 60% in size
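Read-out is eYFP fluorescence (Ex 488/Em 500-530) from Vif-expressing HeLa A3G-eYFP cells; more signal means A3G escaped Vif-mediated degradation. Cells plated overnight, compound pinned in, incubated overnight at 37 deg C.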
TrxR1 inh = rat TrxR1 inhibition | O89049 | recombinant rTrxR1, NADPH fluorescence consumption, selenite substrate | Potency, µM (highest dose often 114 µM), inactives show top-dose activity change, negative = inhibition, usual class: inhibitors | 390,000 tested, 1% active | AID 588453; note: % is set by controls: 0 for no effect and ±100 for the full control effect; nearly all actives have a fitted effect of over 65% in size
Target sequence (O89049 whole entry, looked up): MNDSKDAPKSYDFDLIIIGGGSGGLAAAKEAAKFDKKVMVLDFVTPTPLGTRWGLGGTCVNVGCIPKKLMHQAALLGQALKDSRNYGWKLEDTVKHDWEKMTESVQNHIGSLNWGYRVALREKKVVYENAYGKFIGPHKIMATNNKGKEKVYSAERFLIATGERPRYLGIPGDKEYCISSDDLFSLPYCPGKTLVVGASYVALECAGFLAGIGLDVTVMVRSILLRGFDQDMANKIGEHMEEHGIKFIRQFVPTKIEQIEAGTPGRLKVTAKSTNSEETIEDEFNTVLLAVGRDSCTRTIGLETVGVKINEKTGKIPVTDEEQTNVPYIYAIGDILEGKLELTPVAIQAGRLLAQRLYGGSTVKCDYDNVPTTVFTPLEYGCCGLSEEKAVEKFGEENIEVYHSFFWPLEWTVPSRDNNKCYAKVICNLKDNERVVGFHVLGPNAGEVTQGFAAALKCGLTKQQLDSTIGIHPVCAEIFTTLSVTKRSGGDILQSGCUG
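Rat TrxR1 (90 nM in the dispensed reagent) was pre-reduced with 400 uM NADPH for 5 min at room temperature, then incubated with compound for 15 min. After 400 uM selenite was added, NADPH fluorescence (Ex 340/Em 450 nm) was followed for 8 min.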
TrxR1 substrate = rat thioredoxin reductase 1 substrate activity; 390,000 tested, 0.01% active; AID 588456; O89049; purified TrxR1 substrate turnover, NADPH consumption readout; Potency, µM (titrated, usually from 114 µM), for inactives: at the top dose activity change, negative = substrate turnover; note: % is set by controls: 0 for no effect and ±100 for the full control effect; nearly all actives have a fitted effect of over 50% in size
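Rat TrxR1, dispensed at 90 nM, was prereduced with 400 uM NADPH (final) for 5 min at ~22 deg C, then incubated with compound 15 min before 400 uM selenite. A first-read NADPH fluorescence drop versus no-compound background flagged substrates.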
The depositor's hits bear a star; ? = inconclusive; . = no result given; [ ] = dose if it differs, or a comment. Most compounds without a hit are left out; they make up all but 1.8% or so of the library. Calls come from the whole dose curve; as a rule, active = well fitted curve in the direction sought with a large enough effect; inconclusive = small, poorly fitted or top-dose-only effect, or another doubt; inactive = no such curve, though single readings can be large; an effect the other way counts as inactive or inconclusive. Potency is the fitted concentration of half-maximal effect.

SMILES	VDR inhibitor	Vif-A3F inh	Vif-APOBEC3G blk	TrxR1 inh	TrxR1 substrate
O=C1C2C3C=CC(C4CC34)C2C(=O)N1/N=C/c1ccc([N+](=O)[O-])o1 (centres undefined)	-0.5%	8.4%	-0.5%	14.1µM*	-3.6%[57.1 µM]
Cc1cc(C)c(NC(=O)c2cc3c(=O)n4ccccc4nc3n2C)c(C)c1	3.5%	-11.6%	?	1.7%	1.8%
COc1cc(NC(=O)C(c2ccccc2)c2ccccc2)c(C(=O)O)cc1OC	0.3%	13.3%	1.7%	-3.6%	-4.0%
CCOC(=O)C1=C(N)Oc2cc(O)ccc2C1c1ccc(C)cc1 (centres undefined)	-2.1%	7.5%	-17.0%	2.4%[57.1 µM]	0.2%[57.1 µM]
CCCN1C(=O)c2ccccc2NC1c1ccc(OC)c(COc2cccc(OC)c2)c1 (centres undefined)	-11.1%	.	2.7%	47.9%	41.8%
Cc1nn(-c2cccc(Cl)c2)c2nc(-c3ccco3)cc(C(=O)O)c12	-12.4%	-10.0%	-0.9%	50.1µM*	50.6%
Nc1c(Cl)cc(C=O)cc1Cl	.	.	-3.1%	-0.4%	-6.4%
COc1ccc(NC(=O)Cn2cnc3c(oc4ccccc43)c2=O)cc1OC	11.6%	-10.0%	-1.5%	7.4%	-6.0%
Cc1ccc2oc(/N=C(\N)NC(=O)C(C)(C)C)nc2c1	-3.1%	22.4µM*	4.2%	40.2%	17.4%
CCOC(=O)C1(C)CCN1C(=O)c1ccco1 (centres undefined)	.	.	0.0%	.	.
S=c1[nH]c(=S)c2[nH]cnc2[nH]1	-13.4%	.	-5.3%	?	-4.3%
Cc1ccccc1N/C(=C(/C(Cl)=C(Cl)Cl)[N+](=O)[O-])n1nnc2ccccc21	-17.3%	0.7%	0.7%	10µM*	4.4%[57.1 µM]
COc1cc(/C=C2\SC(=Nc3ccccc3OC)NC2=O)ccc1O	0.9%	?	?	-17.9%	-14.4%
O=C1C2C3C=CC(C4CC34)C2C(=O)N1/N=C/c1ccc(-c2ccc([N+](=O)[O-])cc2)o1 (centres undefined)	-17.4%	?	1.6%	8.2%[57.1 µM]	8.8%[57.1 µM]
Cc1ccc(C)c(NC(=S)NNc2ccc(F)cc2F)c1	10µM*	?	-1.9%	-4.0%[57.1 µM]	1.2%[57.1 µM]
O=C(CCCl)Nc1cccc2cccnc12	-8.9%	.	-18.3%	12.6µM*	8.8%
CCN(CC)CCOC(=O)/C=C/c1ccccc1	-0.1%	1.1%	3.4%	13.2%	-2.2%
O=c1[nH]c2ccccc2nc1/C=C/c1ccc(Cl)cc1	22.4µM*	-0.8%	-8.3%	24.0%[57.1 µM]	3.7%[57.1 µM]
Cc1cccc(CN2CCN(C(=O)c3ccccc3F)CC2)c1	12.1%	2.2%	0.0%	23.9%	8.4%
O=C(C[n+]1ccccc1Cl)c1ccc2c(c1)CCCC2	.	.	0.8%	-17.5%	-0.4%
Cc1ccc(SC(CC(=O)c2ccc(C)cc2)C(=O)O)cc1 (centres undefined)	20µM*	-9.8%	?	39.8µM*	-4.4%
CC(=O)Oc1ccc(C(=O)[C@H]2[C@H]3C(=O)N(c4ccccc4)C(=O)[C@H]3[C@@H]3C=CC=NN32)cc1	-27.6%	-6.5%	1.0%	11.2µM*	-6.6%
Cc1ccc(C(c2c(O)nc3n(c2=O)CCS3)c2c(O)nc3n(c2=O)CCS3)cc1	50.1µM*	2.4%	-1.2%	2.82µM*	12.7%[57.1 µM]
Fc1ccccc1SCc1nnc(-c2ccccc2Br)o1	44.7µM*	6.7%	-2.2%	28.4%[57.1 µM]	-4.0%[57.1 µM]
O=S1(=O)CCOC[C@H](c2ccccc2)N1Cc1ccc(Cl)c(Cl)c1	.	.	-2.0%	31.4%	-1.0%
SMILES	VDR inhibitor	Vif-A3F inh	Vif-APOBEC3G blk	TrxR1 inh	TrxR1 substrate
CC(NC(=O)/C(C#N)=C/c1ccc(Cl)c([N+](=O)[O-])c1)c1ccccc1 (centres undefined)	?	-4.4%	?	39.8µM*	-5.1%
Cc1ccc2nc(Cl)c3nnnn3c2c1	?	0.8%	?	8.91µM*	2.6%
CS(=O)(=O)N1CCN(c2ccc([N+](=O)[O-])cc2C(F)(F)F)CC1	?	2.5%	2.3%	-6.4%	-3.0%
O=C(Cn1c(=O)oc2ccccc21)NCc1ccccc1Cl	10.8%	-3.7%	-4.1%	24.1%[57.1 µM]	3.2%[57.1 µM]
Cc1cc(C)cc(N2C(=O)CC(Sc3nnnn3-c3ccccc3)C2=O)c1 (centres undefined)	21.5%	-15.3%	-22.3%	11.2µM*	15.7%
CCOc1cc(C2c3c(-c4cc(C)ccc4O)n[nH]c3C(=O)N2CCCOC(C)C)ccc1O (centres undefined)	9.0%	7.2%	-4.6%	3.2%	-11.2%
O=S(=O)(c1ccccc1)N1N=C(c2cccs2)CC1c1cccc(O)c1 (centres undefined)	3.4%	-16.6%	-6.7%	26.9%	-2.9%
CS(=O)(=O)n1nc(OC(=O)c2cc(Br)ccc2Cl)cc1N	?	-1.0%	2.9%	6.31µM*	-0.1%
